For some of these results: Entries with a potency or affinity are not part of this list.

Common to all, as to set-up: scale not given: direction of the effect not stated beside the values
The target of assay [1] is Protein translocase subunit SecA (Escherichia coli (strain K12)) (UniProt P10408). Description: Assay to Identify E. coli SecA ATPase Inhibitors. The assay is classed as functional. Particulars: 30 µM.
Assay [2] addresses T1, Ubiquitin-activating enzyme e1, putative (Leishmania donovani (strain BPK282A1)) (UniProt E9BSI1).
T1 sequence (whole entry): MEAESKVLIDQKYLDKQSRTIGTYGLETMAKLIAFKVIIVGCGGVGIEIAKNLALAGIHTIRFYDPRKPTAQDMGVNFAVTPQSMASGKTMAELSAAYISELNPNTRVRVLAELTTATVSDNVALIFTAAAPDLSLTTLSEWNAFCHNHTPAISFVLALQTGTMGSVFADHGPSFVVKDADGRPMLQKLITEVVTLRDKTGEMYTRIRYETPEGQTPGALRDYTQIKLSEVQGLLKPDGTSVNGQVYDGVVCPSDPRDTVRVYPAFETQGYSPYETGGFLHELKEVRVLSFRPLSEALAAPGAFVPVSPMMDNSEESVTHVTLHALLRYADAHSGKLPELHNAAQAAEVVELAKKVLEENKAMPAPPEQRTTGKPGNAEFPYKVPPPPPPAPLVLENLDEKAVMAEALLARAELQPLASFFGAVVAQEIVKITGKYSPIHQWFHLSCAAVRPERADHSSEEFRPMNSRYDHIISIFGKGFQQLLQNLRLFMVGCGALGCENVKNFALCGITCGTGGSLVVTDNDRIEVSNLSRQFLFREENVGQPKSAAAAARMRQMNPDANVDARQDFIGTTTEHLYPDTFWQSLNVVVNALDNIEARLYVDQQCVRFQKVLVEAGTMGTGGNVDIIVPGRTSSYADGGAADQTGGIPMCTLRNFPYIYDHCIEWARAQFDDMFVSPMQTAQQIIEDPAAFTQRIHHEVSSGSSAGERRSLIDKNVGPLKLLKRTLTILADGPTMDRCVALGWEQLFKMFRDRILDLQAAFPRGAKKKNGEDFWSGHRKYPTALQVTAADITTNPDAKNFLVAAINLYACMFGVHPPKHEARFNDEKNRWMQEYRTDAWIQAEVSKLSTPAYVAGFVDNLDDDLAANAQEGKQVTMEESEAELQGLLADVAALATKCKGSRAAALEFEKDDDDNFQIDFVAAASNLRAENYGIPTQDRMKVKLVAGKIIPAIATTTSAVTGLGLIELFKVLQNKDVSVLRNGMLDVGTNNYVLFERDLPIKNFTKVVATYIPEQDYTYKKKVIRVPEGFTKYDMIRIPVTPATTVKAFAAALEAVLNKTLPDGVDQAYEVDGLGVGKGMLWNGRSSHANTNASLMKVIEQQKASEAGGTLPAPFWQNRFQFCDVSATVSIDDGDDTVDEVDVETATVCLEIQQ
Description: Leishmania donovani Ubiquitin Activating Enzyme (LdE1). The assay is classed as functional. The settings on record: 30 µM.

Assay [3] has as its target AMP-activated protein kinase, AMPK (Homo sapiens) (UniProt P54646+O43741+P54619+Q9UGJ0+Q9Y478+Q13131+Q9UGI9). The assay can be described thus: AMP-dependent Kinase enzyme assay. An in vitro enzyme assay that detects ADP turnover that is directly proportional to AMPK activity. This uses naive AMPK that is activated during the assay with MK-8722. The assay is classed as functional. The settings on record: 30 µM.

In assay [4] the target is Sialic acid-binding Ig-like lectin 9 (Homo sapiens) (UniProt Q9Y336). The assay can be described thus: Hs-Siglec9 ALPHAscreen SOP 20170721. The settings on record: 10 µM. (Alpha assays give light when donor and acceptor beads are brought close together.)
The subject of assay [5] is Trypanosoma cruzi. Description: Trypanosoma cruzi phosphomannomutase and mannose-1-phosphate guanylyltransferase assay. The assay is classed as functional. The settings on record: 10 µM.
Assay [6] has as its target T2, Arginase-2, mitochondrial (Homo sapiens) (UniProt P78540).
T2 sequence (whole entry): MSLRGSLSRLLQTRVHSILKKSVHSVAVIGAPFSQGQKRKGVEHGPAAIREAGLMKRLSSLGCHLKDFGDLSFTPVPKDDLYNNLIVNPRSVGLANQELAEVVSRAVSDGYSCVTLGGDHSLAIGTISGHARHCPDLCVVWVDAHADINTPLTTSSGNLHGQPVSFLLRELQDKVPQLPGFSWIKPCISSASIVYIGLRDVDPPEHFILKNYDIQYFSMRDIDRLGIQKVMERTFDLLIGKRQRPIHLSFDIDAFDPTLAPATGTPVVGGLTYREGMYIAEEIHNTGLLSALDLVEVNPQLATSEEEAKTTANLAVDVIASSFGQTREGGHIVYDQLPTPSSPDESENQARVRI
The assay can be described thus: in vitro enzyme assay to detect the production of urea directly proportional to the activity of Arginase II. Further: in the data most compounds retested in dose-response had high values. The assay is classed as functional. Particulars: 33.3 µM.

Assay [7] deals with T3, Proteasome subunit beta (Trypanosoma cruzi) (UniProt O96673).
T3 sequence (whole entry): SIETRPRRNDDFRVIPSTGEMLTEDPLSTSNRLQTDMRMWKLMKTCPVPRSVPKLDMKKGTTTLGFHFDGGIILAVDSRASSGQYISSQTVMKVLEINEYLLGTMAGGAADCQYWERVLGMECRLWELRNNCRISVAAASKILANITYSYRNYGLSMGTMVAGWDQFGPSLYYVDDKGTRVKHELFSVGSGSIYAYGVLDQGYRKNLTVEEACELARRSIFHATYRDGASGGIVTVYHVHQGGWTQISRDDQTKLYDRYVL
Description: Trypanosoma cruzi proteasome chymotrypsin-like activity (TcProtChymo) assay. Further: in the data most compounds retested in dose-response had high values. The assay is classed as functional. The settings on record: 9.37 µM.

The species entered for assay [8] is Homo sapiens. Description: To identify inhibition of the IFN signalling (Jak-Stat) pathway via expression of an eGFP reporter gene under the control of an IFN-stimulated response element (ISRE) containing MxA promoter. The assay is classed as functional. Particulars: 30 µM. In general terms: Reporter assays use an easily measured gene product as a stand-in for the process of interest.

The target of assay [9] is T4, Tyrosyl-tRNA synthetase, putative (Trypanosoma cruzi (strain CL Brener)) (UniProt Q4DSP6).
T4 sequence (whole entry): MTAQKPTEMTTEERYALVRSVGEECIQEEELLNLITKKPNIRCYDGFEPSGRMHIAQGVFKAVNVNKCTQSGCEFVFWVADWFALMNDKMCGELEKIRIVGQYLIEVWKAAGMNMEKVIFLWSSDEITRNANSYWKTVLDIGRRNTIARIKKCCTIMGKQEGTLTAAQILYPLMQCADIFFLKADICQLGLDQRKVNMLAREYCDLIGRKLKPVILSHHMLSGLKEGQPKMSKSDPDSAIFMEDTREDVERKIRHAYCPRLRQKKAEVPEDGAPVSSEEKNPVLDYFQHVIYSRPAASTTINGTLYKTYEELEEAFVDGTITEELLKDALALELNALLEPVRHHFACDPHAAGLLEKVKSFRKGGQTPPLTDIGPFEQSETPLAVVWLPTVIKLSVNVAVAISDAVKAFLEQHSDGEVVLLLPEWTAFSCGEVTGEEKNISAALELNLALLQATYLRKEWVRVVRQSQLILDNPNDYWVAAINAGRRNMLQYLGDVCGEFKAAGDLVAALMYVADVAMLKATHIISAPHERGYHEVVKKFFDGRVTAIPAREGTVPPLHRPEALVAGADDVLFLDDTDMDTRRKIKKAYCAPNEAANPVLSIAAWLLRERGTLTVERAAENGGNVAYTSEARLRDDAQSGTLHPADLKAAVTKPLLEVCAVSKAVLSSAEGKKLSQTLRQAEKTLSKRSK
Description: Trypanosoma cruzi tyrosyl tRNA synthetase (TcYRS) _High Tyrosine SOP. Further: in the data most compounds retested in dose-response had high values. The assay is classed as functional. The settings on record: 30 µM.

The target in assay [10] is T4, Tyrosyl-tRNA synthetase, putative (Trypanosoma cruzi (strain CL Brener)). Description: Trypanosoma cruzi tyrosyl tRNA synthetase (TcYRS) SOP. The assay is classed as functional. Particulars: 30 µM.
Assay [11] addresses Chromo domain-containing protein 1 (Saccharomyces cerevisiae (strain ATCC 204508 / S288c) (Baker's yeast)) (UniProt P32657). Description: ScCHD-1 Enzyme Inhibition Assay. Further: in the data most compounds retested in dose-response had high values. The assay is classed as functional. Particulars: 30 µM.

Chain of Protein translocase subunit SecA (Escherichia coli (strain K12)) (P10408 whole entry): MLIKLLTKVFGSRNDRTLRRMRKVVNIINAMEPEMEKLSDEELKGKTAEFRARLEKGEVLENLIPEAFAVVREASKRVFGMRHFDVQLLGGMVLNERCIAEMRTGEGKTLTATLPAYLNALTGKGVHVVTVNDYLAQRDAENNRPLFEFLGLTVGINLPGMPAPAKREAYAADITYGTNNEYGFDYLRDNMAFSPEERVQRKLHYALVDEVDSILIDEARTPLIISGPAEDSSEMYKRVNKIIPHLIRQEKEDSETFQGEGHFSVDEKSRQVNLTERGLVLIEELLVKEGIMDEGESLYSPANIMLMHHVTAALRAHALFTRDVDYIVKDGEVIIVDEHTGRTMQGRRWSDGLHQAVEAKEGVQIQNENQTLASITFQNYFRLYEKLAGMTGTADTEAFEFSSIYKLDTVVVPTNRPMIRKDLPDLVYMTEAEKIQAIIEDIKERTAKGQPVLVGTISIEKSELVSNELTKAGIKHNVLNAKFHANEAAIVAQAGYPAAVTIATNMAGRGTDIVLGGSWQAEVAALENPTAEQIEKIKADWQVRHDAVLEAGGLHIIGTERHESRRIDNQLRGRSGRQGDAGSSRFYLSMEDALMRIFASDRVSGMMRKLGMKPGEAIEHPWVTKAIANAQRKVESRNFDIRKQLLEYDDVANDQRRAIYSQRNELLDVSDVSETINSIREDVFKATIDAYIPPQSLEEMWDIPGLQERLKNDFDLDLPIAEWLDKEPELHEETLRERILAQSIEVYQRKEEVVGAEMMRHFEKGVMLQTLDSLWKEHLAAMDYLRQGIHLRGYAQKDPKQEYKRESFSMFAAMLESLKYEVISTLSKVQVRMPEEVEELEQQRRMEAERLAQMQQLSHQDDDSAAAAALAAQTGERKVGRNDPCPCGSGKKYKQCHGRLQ
Chain of Sialic acid-binding Ig-like lectin 9 (Homo sapiens) (Q9Y336 whole entry): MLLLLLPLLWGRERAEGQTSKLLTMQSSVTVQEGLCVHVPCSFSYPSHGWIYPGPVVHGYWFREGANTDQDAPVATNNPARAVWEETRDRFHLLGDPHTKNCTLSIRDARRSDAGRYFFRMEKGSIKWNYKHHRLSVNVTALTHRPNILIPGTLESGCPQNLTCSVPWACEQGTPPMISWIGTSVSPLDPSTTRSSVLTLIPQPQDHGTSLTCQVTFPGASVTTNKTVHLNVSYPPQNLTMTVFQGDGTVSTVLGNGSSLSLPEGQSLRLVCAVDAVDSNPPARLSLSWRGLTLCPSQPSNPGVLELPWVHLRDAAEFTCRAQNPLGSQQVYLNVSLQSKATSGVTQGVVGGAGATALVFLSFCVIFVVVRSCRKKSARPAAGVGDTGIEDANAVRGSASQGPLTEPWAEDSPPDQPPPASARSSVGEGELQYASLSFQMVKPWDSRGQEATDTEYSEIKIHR
Chain of Chromo domain-containing protein 1 (Saccharomyces cerevisiae (strain ATCC 204508 / S288c) (Baker's yeast)) (P32657 whole entry, the tested form may be a part): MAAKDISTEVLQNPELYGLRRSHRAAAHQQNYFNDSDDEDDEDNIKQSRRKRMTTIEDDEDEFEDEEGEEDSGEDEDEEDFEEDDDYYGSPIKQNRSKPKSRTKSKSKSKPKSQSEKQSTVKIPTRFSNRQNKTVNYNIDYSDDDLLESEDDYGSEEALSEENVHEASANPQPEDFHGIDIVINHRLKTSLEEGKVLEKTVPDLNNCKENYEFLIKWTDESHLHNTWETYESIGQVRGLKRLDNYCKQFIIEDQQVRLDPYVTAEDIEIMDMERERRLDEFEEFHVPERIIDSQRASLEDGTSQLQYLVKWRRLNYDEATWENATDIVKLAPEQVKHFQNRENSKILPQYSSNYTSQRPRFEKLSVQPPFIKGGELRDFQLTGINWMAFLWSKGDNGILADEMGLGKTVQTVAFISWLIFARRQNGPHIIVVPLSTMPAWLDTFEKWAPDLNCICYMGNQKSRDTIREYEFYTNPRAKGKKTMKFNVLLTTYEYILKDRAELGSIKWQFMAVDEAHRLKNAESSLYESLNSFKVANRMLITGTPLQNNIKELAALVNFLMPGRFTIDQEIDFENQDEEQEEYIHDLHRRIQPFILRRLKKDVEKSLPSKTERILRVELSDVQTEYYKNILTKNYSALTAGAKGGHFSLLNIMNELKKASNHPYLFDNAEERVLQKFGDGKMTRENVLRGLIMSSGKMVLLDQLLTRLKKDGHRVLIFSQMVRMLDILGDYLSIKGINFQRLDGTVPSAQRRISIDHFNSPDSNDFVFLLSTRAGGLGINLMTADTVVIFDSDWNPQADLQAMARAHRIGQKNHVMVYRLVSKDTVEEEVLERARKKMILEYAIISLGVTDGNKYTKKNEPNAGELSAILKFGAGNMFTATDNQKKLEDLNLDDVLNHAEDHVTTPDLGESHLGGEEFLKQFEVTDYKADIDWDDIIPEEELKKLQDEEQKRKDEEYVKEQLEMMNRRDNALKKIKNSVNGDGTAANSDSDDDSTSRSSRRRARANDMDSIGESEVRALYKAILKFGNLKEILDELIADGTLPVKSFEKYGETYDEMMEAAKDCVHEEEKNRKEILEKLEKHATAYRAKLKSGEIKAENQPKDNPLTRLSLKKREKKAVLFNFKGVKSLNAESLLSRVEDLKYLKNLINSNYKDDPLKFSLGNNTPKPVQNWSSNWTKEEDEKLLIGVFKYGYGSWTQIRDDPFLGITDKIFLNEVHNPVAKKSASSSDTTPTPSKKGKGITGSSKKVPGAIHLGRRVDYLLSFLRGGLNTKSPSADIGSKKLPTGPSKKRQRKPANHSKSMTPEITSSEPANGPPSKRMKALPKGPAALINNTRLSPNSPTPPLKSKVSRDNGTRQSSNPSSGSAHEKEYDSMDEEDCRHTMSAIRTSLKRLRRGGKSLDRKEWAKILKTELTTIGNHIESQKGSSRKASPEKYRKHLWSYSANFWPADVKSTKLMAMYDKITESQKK

As for `O=C(c1cccc(CNCC2CNc3ccnn3C2)c1)N1CCCC1` (stereo unspecified), the Percent Effect in [1] was -3.44%; in assay [2], 8.86%; in assay [3], -18.1%; in assay [4], -4.78%; in assay [5], 4.41%; in assay [6] it was -4.09%. Besides, the Percent Effect was 18.4% in assay [7]; 6.92% in [8]; 8.33% in assay [9]; 10.1% in assay [10]; -18.2% in assay [11].

In the case of `O=C(CCCn1cncn1)NC1(c2ccccc2)CCC1`, the Percent Effect in assay [1] is -7.52%; in [2], 7.79%; in assay [3], 1.86%; in assay [4] it was 8.16%; in assay [5], -6%; in assay [6], -11%. For the same compound, the Percent Effect in assay [7] was 13.6%; in assay [8] it was 15.5%; in [9], 3.23%; in assay [10] it was 11.1%; in assay [11], -1%.

For `Cc1ccc(C2CSCCN2C(=O)c2ccsc2)o1` (stereo unspecified), the Percent Effect in [1] is -7.12%; in assay [2] it was 8.11%; in assay [3] it was 5.16%; in assay [4] it was 3.24%; in [5], -1.66%; in assay [6], 4.22%. Also, the Percent Effect is 8.15% in [7]; -0.446% in assay [8]; 1.07% in assay [9]; 6.17% in assay [10]; -3.21% in assay [11].

With `c1cnn(CC2CCCCN2c2ncnc3sccc23)c1` (stereo unspecified), the Percent Effect was -7.65% in [1]; -5.33% in assay [2]; 0.901% in assay [3]; 5.7% in [4]; -2.63% in assay [5]; -1.56% in [6]. Moreover, the Percent Effect is 6.45% in [7]; 29.1% in assay [8]; -0.546% in [9]; -1.24% in [10]; -3.05% in assay [11].

For the compound `CCCS(=O)(=O)Nc1ccc2c(c1)OCC(C)(C)C(=O)N2C`, the Percent Effect in [1] was -0.588%; in assay [2] it was 11%; in assay [3], -6.5%; in assay [4], 1.41%; in assay [5], -5.09%; in assay [6], -2.27%. Also, the Percent Effect in assay [7] is 12.6%; in assay [8] it was 8.18%; in assay [9] it was 2.15%; in assay [10], 10%; in assay [11], -5.87%.

As for `COc1ccc(CN(C)[C@@H]2CN(C(=O)c3cccs3)C[C@H]2O)cc1`, the Percent Effect in assay [1] is -3.27%; in assay [2] it was 6.76%; in [3], 10.4%; in [4], 2.59%; in [5], -6.13%; in [6] it was -2.09%. For the same compound, the Percent Effect in assay [7] was 10.6%; in [8], 15.6%; in assay [9], 5.38%; in [10], 9.09%; in [11], -9%.

`Cc1nc2ccnn2c(C)c1CCC(=O)N1CCN(C2CC2)CC1`: the Percent Effect is -4.83% in assay [1]; 18.4% in [2]; 9.42% in [3]; -13.6% in assay [4]; -7.38% in assay [5]; 0.719% in assay [6]. Further, the Percent Effect is 10.9% in assay [7]; 7.93% in assay [8]; 4.43% in assay [9]; 13.6% in [10]; -7.28% in [11].

With `CN(Cc1ccc(C#N)cc1)Cc1noc(C(C)(C)C)n1`, the Percent Effect in assay [1] is -3.57%; in assay [2], 0%; in assay [3], -1.73%; in assay [4] it was 0.255%; in assay [5] it was -0.885%; in assay [6] it was 2.76%. The Percent Effect is 3% in assay [7]; 8.86% in assay [8]; -1.07% in assay [9]; -1.24% in assay [10]; 2.69% in assay [11].

As for `Cc1cnn(CC2CN(Cc3cccc(OCC(N)=O)c3)CCO2)c1` (stereo unspecified), the Percent Effect was -3.33% in assay [1]; -5.2% in assay [2]; 0.653% in [3]; 4.26% in [4]; -7.3% in assay [5]; 5.34% in assay [6]. Further, the Percent Effect was -2.53% in [7]; 23.4% in [8]; 3.88% in assay [9]; -2.44% in [10]; 1.45% in assay [11].

For the compound `CNc1cc(N2CCCC2CNCc2c[nH]nc2C(C)(C)C)ncn1` (stereo unspecified), the Percent Effect was -3.59% in assay [1]; 0% in assay [2]; -14.4% in assay [3]; -4.25% in [4]; -4.88% in assay [5]; -4.17% in assay [6]. Also, the Percent Effect in assay [7] is 6%; in assay [8], -0.674%; in [9], 5.94%; in assay [10] it was 6.1%; in assay [11] it was 0.0939%.

Take `CC(C)COCC1CN(Cc2ccc3c(c2)OCO3)Cc2ncn(C)c21` (stereo unspecified): the Percent Effect was -6.14% in [1]; -5.41% in assay [2]; 10.1% in assay [3]; 2.92% in assay [4]; -1.17% in assay [5]; -3.75% in assay [6]. Moreover, the Percent Effect in assay [7] turned out to be 2.11%; in assay [8], 29.9%; in assay [9], 3.96%; in assay [10], 3.66%; in assay [11] it was 0.344%.

For the origin of these results see ChEMBL document CHEMBL3988442, “University of Dundee, Small-Polar-MMV Screening Library” (2021).
